Screening results from PubChem BioAssay.
An excerpt weighted towards active compounds, which were near 27% of everything screened.
CYP2C9 inh: blockers of cytochrome P450 2C9 activity – biochemical, luminescence, ADME assay, primary screen | P11712 | CYP2C9 Supersomes, luciferin-H conversion | inhibition, % at 5 µM | 96,000 compounds, 20% hits;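 active = blocking of liver enzyme CYP2C9 beyond about 50% at 5 µM, limit read from the data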
Cav3 T inh: Cav3.2 calcium influx blockers – cell-based, Fluo-4 calcium fluorescence, FDSS, MLSMR library, primary screen; 100,000 compounds, 4% hits; Voltage-dependent T-type calcium channel subunit alpha-1H (Homo sapiens), O95180; AID 449739, 2010; Cav3.2-expressing cells; active compounds read low; B-score at 10 µM;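 active = single-dose well whose peak fluorescence ratio is a statistical outlier from its plate by either plate-standardised score or position-corrected B-score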
Target sequence (O95180 whole entry, looked up): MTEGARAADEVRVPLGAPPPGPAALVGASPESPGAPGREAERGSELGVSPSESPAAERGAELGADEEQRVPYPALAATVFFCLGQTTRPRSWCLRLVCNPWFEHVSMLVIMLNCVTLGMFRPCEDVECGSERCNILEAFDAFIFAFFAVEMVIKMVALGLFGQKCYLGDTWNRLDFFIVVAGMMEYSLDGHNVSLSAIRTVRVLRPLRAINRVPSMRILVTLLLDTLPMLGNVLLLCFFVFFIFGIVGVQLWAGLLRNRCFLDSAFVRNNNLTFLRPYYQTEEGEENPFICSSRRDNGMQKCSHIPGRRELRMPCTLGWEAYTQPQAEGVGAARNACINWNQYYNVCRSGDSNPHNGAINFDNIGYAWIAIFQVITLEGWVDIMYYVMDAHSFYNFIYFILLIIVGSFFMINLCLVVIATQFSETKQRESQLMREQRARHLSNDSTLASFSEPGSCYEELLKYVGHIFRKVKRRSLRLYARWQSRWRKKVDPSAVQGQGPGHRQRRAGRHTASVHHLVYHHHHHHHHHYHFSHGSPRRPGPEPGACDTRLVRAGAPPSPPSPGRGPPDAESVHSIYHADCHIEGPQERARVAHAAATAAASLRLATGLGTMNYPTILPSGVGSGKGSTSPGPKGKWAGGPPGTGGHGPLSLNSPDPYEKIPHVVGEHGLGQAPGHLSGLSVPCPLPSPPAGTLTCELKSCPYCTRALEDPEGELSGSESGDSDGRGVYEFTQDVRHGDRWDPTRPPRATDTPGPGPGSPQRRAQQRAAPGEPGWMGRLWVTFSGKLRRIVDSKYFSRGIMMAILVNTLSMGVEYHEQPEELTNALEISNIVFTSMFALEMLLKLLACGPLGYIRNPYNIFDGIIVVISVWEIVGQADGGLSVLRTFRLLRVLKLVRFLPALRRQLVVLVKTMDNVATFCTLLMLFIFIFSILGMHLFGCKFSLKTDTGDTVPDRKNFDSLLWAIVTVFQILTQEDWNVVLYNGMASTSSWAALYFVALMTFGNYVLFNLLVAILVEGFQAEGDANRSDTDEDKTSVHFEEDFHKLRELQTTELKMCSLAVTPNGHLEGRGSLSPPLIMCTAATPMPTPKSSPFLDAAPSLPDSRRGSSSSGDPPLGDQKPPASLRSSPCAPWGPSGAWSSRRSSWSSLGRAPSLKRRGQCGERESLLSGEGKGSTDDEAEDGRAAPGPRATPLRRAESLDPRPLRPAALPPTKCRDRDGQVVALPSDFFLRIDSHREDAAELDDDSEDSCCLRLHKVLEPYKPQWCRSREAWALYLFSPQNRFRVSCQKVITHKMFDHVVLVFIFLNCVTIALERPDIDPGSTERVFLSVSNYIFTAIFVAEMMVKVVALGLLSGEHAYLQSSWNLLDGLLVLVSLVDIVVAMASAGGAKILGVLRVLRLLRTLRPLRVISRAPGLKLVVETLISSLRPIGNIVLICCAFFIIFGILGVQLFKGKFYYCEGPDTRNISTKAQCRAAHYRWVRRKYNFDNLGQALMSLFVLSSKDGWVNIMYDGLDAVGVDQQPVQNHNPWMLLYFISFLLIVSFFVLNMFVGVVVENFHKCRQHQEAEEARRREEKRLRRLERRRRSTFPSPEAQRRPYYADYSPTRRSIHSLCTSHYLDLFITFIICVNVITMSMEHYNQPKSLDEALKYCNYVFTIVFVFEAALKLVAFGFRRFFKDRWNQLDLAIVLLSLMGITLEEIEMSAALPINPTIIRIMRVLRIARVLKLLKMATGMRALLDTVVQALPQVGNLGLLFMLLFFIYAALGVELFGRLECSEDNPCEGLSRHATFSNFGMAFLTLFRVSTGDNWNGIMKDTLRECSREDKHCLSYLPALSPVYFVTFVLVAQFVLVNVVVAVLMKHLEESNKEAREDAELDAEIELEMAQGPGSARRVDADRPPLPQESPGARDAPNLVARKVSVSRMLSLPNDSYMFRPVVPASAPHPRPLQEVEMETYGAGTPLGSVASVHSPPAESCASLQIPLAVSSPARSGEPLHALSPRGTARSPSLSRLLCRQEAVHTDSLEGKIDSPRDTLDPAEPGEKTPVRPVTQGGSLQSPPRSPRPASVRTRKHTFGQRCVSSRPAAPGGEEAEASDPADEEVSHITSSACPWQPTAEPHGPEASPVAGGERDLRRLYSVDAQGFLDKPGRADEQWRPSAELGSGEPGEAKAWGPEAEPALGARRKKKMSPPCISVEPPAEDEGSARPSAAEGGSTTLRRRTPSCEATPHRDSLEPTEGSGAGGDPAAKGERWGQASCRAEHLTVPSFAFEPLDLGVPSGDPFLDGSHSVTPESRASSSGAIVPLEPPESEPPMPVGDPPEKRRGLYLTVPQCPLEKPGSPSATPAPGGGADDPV
CYP2C19 inhib: blockers of cytochrome P450 2C19 activity – biochemical, luminescence, ADME assay, primary screen; P33261; CYP2C19 Supersomes, luciferin-H EGE luminescence, 30 min; inhibition, % at 5 µM; 96,000 compounds, 21% hits; AID 778, 2007;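 active = CYP2C19 inhibition above a set limit at 5 µM in the primary screen, cut at about 50% in these data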;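 also: plate controls were negative control wells for no effect and 2.5 mM tranylcypromine positive control for full effect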
CYP2C19 act: human CYP2C19 activators, primary screen, biochemical, luminescence; Cytochrome P450 2C19 (Homo sapiens), P33261; recombinant CYP2C19, luciferin-H EGE luminescence; active compounds read high; 0 = fully inhibited enzyme, 1 = untreated enzyme; activation factor at 5 µM; 96,000 tested, under 10 active; AID 1025, 2008;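 active = activation factor of at least 2 at 5 µM in the primary screen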;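 also: 0 = wells with 2.5 mM tranylcypromine and 1 = vehicle-only wells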
CYP2C9 act: human CYP2C9 activators, primary screen, biochemical, luminescence; AID 1024, 2008; recombinant CYP2C9, luciferin-H conversion; active compounds read high; factor 1 = untreated enzyme, 0 = blocked; activation factor at 5 µM; 96,000 compounds, 1.4% hits; Cytochrome P450 2C9 (Homo sapiens), P11712;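 active = activation factor of 2 or more for CYP2C9 at a 5 µM dose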;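 also: 0 = sulfaphenazole-blocked wells and 1 = vehicle-only wells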
* hit, by the source's call.

Screening COc1ccc(-c2nc(C)ncc2N=Nc2ccccc2)cc1 returned CYP2C9 inh 61*, Cav3 T inh -1.2, CYP2C19 inhib 13, CYP2C19 act 0.9 and CYP2C9 act 0.4.
For COc1ccccc1N1CCN(S(=O)(=O)c2ccc3c4c(cccc24)C(=O)N3)CC1 the results were CYP2C9 inh 16, Cav3 T inh -1.9, CYP2C19 inhib 31, CYP2C19 act 0.7 and CYP2C9 act 0.8.
`Cc1nn(C)c(Oc2cccc(Cl)c2)c1C(=O)Nc1ccc(F)cc1` gave CYP2C9 inh 10, Cav3 T inh 0.16, CYP2C19 inhib 40, CYP2C19 act 0.6 and CYP2C9 act 0.9.
`Cc1ccnc(NC(=O)Nc2cccc(F)c2)c1` gave CYP2C9 inh 16, CYP2C19 inhib 33, CYP2C19 act 0.7 and CYP2C9 act 0.8.
For CCOCC(=O)Nc1cccc(Br)c1 the results were CYP2C9 inh -4, CYP2C19 inhib 16, CYP2C19 act 0.8 and CYP2C9 act 1.
CCOC(=O)c1cc(-c2ccc(C)cc2)n(CCC(=O)NC(C)CC)c1C (stereo unspecified) was read as CYP2C9 inh 48, Cav3 T inh -1.2, CYP2C19 inhib 64*, CYP2C19 act 0.4 and CYP2C9 act 0.5.
`Cc1nnc(SCC(=O)Nc2c(Cl)cccc2Cl)[nH]c1=O` gave CYP2C9 inh 62*, Cav3 T inh 0.17, CYP2C19 inhib -6, CYP2C19 act 1.1 and CYP2C9 act 0.4.
For CCOC(=O)c1ccccc1NC(=O)CC1SC(=NC)N(C)C1=O (stereo unspecified) the results were CYP2C9 inh -13, Cav3 T inh -0.83, CYP2C19 inhib 17, CYP2C19 act 0.8 and CYP2C9 act 1.1.
For CCCc1nn(-c2cc(Cl)ccc2OC)c2c1C(=O)CC(C)(C)C2 the results were CYP2C9 inh 66*, Cav3 T inh -2.4, CYP2C19 inhib 63*, CYP2C19 act 0.4 and CYP2C9 act 0.3.
Screening Cn1c(=O)c2c(nc(NCc3ccc4c(c3)OCO4)n2Cc2ccccc2F)n(C)c1=O returned CYP2C9 inh 36, Cav3 T inh -0.87, CYP2C19 inhib 40, CYP2C19 act 0.6 and CYP2C9 act 0.6.
`C[N+]1(C)CCCC(OC(=O)C(O)(c2ccccc2)c2ccccc2)C1` (stereo unspecified) gave Cav3 T inh -4.5*.
Screening C#CCO[C@@H]1C[C@H](n2ccc(NC(=O)c3ccccc3)nc2=O)O[C@@H]1CO returned Cav3 T inh 0.8.
For CCN(CC)S(=O)(=O)c1ccc2[nH]cc(C(=O)NCCN3CCCCCC3)c(=O)c2c1 the results were CYP2C9 inh -1, CYP2C19 inhib -8, CYP2C19 act 1.1 and CYP2C9 act 1.
CCN(CCCNC(=O)c1[nH]c(C)c(C(C)=O)c1C)c1ccccc1 was read as CYP2C9 inh 31, Cav3 T inh 0.36, CYP2C19 inhib 46, CYP2C19 act 0.5 and CYP2C9 act 0.7.
For CCOc1ccc(C2CC(=O)NC(SC)=C2C#N)cc1 (stereo unspecified) the results were CYP2C9 inh 56*, Cav3 T inh 3.2, CYP2C19 inhib 36, CYP2C19 act 0.6 and CYP2C9 act 0.4.
Screening CCN(c1ccccc1)S(=O)(=O)c1ccc(OCC(=O)Nc2cc(C)on2)cc1 returned CYP2C9 inh 67*, Cav3 T inh -0.76, CYP2C19 inhib 16, CYP2C19 act 0.8 and CYP2C9 act 0.3.
`Cc1nc(NC(=O)COC(=O)C(NC(=O)c2ccco2)C(C)C)c(Cl)cc1Cl` (stereo unspecified) gave CYP2C9 inh 24, Cav3 T inh 0.74, CYP2C19 inhib 95*, CYP2C19 act 0.1 and CYP2C9 act 0.8.
For COc1ccccc1OCC(=O)Nc1ccc(O)cc1C(=O)O the results were CYP2C9 inh 14, Cav3 T inh 1.7, CYP2C19 inhib -20, CYP2C19 act 1.2 and CYP2C9 act 0.9.
Screening O=C(c1cnn(-c2ccccc2)c1-n1cccc1)N1CCN(C2CCCCC2)CC1 returned Cav3 T inh 0.14.
For CCCn1c2c(c(O)c(C(=O)Nc3ncccc3C)c1=O)CCCC2 the results were CYP2C9 inh 35, Cav3 T inh -1.8, CYP2C19 inhib 6, CYP2C19 act 0.9 and CYP2C9 act 0.6.
Screening CCOc1ccccc1OCCCCCc1c(C)n[nH]c1C returned CYP2C9 inh 19, Cav3 T inh -3.6*, CYP2C19 inhib 77*, CYP2C19 act 0.2 and CYP2C9 act 0.8.
Cc1ccc(CNC(=O)C2(NC(=O)Nc3ccc(C)cc3)CCCCC2)cc1 was read as CYP2C9 inh 54*, Cav3 T inh -0.079, CYP2C19 inhib 46, CYP2C19 act 0.5 and CYP2C9 act 0.5.
For Cc1noc(C)c1C(=O)NCCCc1ccccc1 the results were CYP2C9 inh 53*, Cav3 T inh -0.78, CYP2C19 inhib 53*, CYP2C19 act 0.5 and CYP2C9 act 0.5.
For COC(=O)C(Cc1cnc(Cl)s1)(C(=O)OC)c1ccccc1[N+](=O)[O-] the results were CYP2C9 inh 65*, Cav3 T inh -0.89, CYP2C19 inhib 94*, CYP2C19 act 0.1 and CYP2C9 act 0.3.
For O=C(CSc1nnc(-c2ccc(Cl)cc2Cl)n1C1CCCCC1)N1CCCC1 the results were CYP2C9 inh 38, Cav3 T inh 1, CYP2C19 inhib 39, CYP2C19 act 0.6 and CYP2C9 act 0.6.
`CCN1CCN(S(=O)(=O)c2ccc3ccccc3c2)CC1` gave CYP2C9 inh -102, Cav3 T inh 0.098, CYP2C19 inhib 71*, CYP2C19 act 0.3 and CYP2C9 act 2*.
O=C(CS(=O)(=O)c1c[nH]c2ccccc12)NC1CCCCC1 was read as CYP2C9 inh -66, Cav3 T inh 0.91, CYP2C19 inhib 51*, CYP2C19 act 0.5 and CYP2C9 act 1.7.
For O=[N+]([O-])c1ccc(Sc2nccn2Cc2ccccc2)c([N+](=O)[O-])c1 the results were CYP2C9 inh 35, Cav3 T inh -1.2, CYP2C19 inhib 51*, CYP2C19 act 0.5 and CYP2C9 act 0.6.
CCC(C)NS(=O)(=O)c1ccc(S(=O)(=O)N2CCCC3(CCCCC3)C2)cc1 (stereo unspecified) was read as CYP2C9 inh 74*, Cav3 T inh -6.3*, CYP2C19 inhib 35, CYP2C19 act 0.6 and CYP2C9 act 0.3.
`Cc1cccc(N2CCN(C(=O)c3ccc4nc(-c5ccco5)c(-c5ccco5)nc4c3)CC2C)c1` (stereo unspecified) gave CYP2C9 inh 52*, Cav3 T inh -6.5*, CYP2C19 inhib 49, CYP2C19 act 0.5 and CYP2C9 act 0.5.
For CN1CCN(C(=O)c2ccc3c(=O)n(Cc4ccc(Cl)cc4)c(=S)[nH]c3c2)CC1 the results were CYP2C9 inh 22, Cav3 T inh -1.8, CYP2C19 inhib 15, CYP2C19 act 0.9 and CYP2C9 act 0.8.
Screening Cc1ccc(SCc2nc3ccccc3n2CC(=O)Nc2ccccc2)cc1 returned CYP2C9 inh 84*, Cav3 T inh 0.7, CYP2C19 inhib 57*, CYP2C19 act 0.4 and CYP2C9 act 0.2.
